Screening results deposited in PubChem by ICCB-Longwood Screening Facility, Harvard Medical School.
Many of the other results were omitted from the sample, so hits are more common in it than they were.
MgrA-DNA mod – S. aureus MgrA activity modulators, primary screen, biochemical, S. aureus Newman, fluorescence polarization; MgrA-DNA binding; inhibition, % (concentration not given with the values); 0.13% of 84,000 active; in the data active = inhibition above about 30%, passing the limit was not always enough;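 also: higher means less MgrA bound to DNA so lower polarization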
Each line names hits and unclear results; the compound was inactive in the other large screens.

O=C(Nc1ccc(N2CCCCC2)cc1)c1ccncc1	none
CN1C(=O)/C(=C/c2ccc(-c3ccc(C(=O)O)cc3)o2)c2ccccc21	none
Cc1ccc(N2C(=O)NC(=O)/C(=C\c3ccc(-c4ccccc4C(=O)O)o3)C2=O)cc1	none
CCN1CCN(C(=O)Nc2ccc(Cl)c(Cl)c2)CC1	none
Cc1ccc(C)n1-c1cccc(C(=O)O)c1	MgrA-DNA mod 103
CCN(CC)CCSc1nc2ccc(OC)cc2[nH]1	none
CCOC(=O)C(Cc1c[nH]c2ccccc12)NC(=O)c1ccc([N+](=O)[O-])cc1Cl (stereo unspecified)	none
Cc1ccc(C)n1-c1cccc(N)c1	none
O=C(O)c1cccc(-n2cccc2)c1	none
CCCCSc1nnc2c(n1)OC(C1CC=C(C)CC1)Nc1ccccc1-2 (stereo unspecified)	none
CCN(CC)CCCC(C)Nc1c2ccc(Cl)cc2nc2ccc(OC)cc12 (stereo unspecified)	MgrA-DNA mod 60
CCOc1ccc(N/C=C/C(=O)c2ccco2)cc1	none
Cc1cc(C=C(C#N)C#N)c(C)n1-c1ccc(N2CCOCC2)cc1	none
Cc1ccc(NC(=O)c2sc3nc(C(F)(F)F)nn3c2C)cc1	none
CCSc1nc(C)c2cc(OC)ccc2n1	none
O=C(/C=C/Nc1ccccc1C(F)(F)F)c1ccco1	MgrA-DNA mod 93
O=C(NC12CC3CC(CC(C3)C1)C2)c1ccccc1Cl	none
COc1cc(OC)cc(C2CC(OC(=O)Cn3ncc4ccccc4c3=O)C(=O)N2C)c1 (stereo unspecified)	none
O=c1[nH]c2ccccc2nc1/C=C(\O)c1ccc(C2CCCCC2)cc1	none
O=C(/C=C/Nc1cccc(C(F)(F)F)c1)c1ccco1	none
c1cc(CNc2ccc(N3CCCC3)cc2)ccn1	MgrA-DNA mod 97
c1cc2c(cc1CNc1ccc(N3CCCC3)cc1)OCO2	none
CN1C(=O)/C(=C\c2ccc(-c3ccccc3C(=O)O)o2)C(=O)N(c2ccccc2)C1=S	MgrA-DNA mod 62
CSc1sc(C(N)=O)c2c1-c1nocc1CC2	none
